Source: PubChem (National Center for Advancing Translational Sciences (NCATS))
SMN2 splice enh – qHTS Assay for Enhancers of SMN2 Splice Variant Expression. HEK293 SMN2-luciferase splicing reporter, luminescence, 30-36 h. Potency, µM (highest dose often 46.1 µM), for inactives: at the highest dose activity change, positive = activation, hits mostly activators. actives 2.8% (n = 210,000). AID 1458, 2008; further: % of control where 0% means no effect; nearly all actives have a fitted effect of over 55% in size
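HEK293 cells carry an SMN2 […]–luciferase reporter in which exon 7 inclusion puts luciferase in frame. Cells were plated 10-12 h before compound addition, then incubated 30-36 h at 37C. ONE-Glo luminescence was read; sodium butyrate at 4.5 mM final served as control.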
Rab9 prom act – qHTS Assay for Rab9 Promoter Activators; Huh7 Rab9 promoter-luciferase reporter, luminescence, 24 h; Potency, µM (titrated, usually from 9.22 µM), for inactives: top-dose activation, negative = inhibition, most hits filed as activators; actives 2.8% (n = 320,000); AID 485297, 2010; further: % of control where 0% means no effect; nearly all actives have a fitted effect of over 60% in size
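Huh7 reporter line, Rab9 promoter upstream of luciferase. Compound exposure 24 h at 37 °C in reduced-serum medium with 10% FBS. Read-out: luminescence.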
KinaseGlo FLuc – Counterscreen for Luciferase (Kinase-Glo TM) Inhibition; Potency, µM (titrated, usually from 38.3 µM), without a hit: at the highest dose activity change, negative = inhibition, actives largely listed as inhibitors; actives 0.28% (n = 200,000); Kinase-Glo luciferase, ATP luminescence, 8 min; further: on the % scale 0 is the no-effect control and ±100 the full control effect; nearly all actives have a fitted effect of over 60% in size
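Recombinant Kinase-Glo luciferase, 10 uM ATP (linear range), luciferin; imidazole pH 7.2 / KCl / MgCl2 / Tween / BSA buffer; 8 min RT; luminescence.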
FLuc modulator – qHTS profiling assay for firefly luciferase inhibitor/activator using purifed enzyme and Km concentrations of substrates (counterscreen for miR-21 project); Luciferin 4-monooxygenase (Photinus pyralis), P08659; purified FLuc, Km substrates, luminescence inhibition; Potency, µM (series often up to 57.5 µM), without a hit: top-dose activity change, negative = inhibition, most hits filed as inhibitors; actives 6.9% (n = 360,000); AID 588342, 2011;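 further: plate controls were vehicle for no effect and reference inhibitor for full effect; nearly all actives have a fitted effect of over 55% in size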
Target sequence (P08659 whole entry, looked up): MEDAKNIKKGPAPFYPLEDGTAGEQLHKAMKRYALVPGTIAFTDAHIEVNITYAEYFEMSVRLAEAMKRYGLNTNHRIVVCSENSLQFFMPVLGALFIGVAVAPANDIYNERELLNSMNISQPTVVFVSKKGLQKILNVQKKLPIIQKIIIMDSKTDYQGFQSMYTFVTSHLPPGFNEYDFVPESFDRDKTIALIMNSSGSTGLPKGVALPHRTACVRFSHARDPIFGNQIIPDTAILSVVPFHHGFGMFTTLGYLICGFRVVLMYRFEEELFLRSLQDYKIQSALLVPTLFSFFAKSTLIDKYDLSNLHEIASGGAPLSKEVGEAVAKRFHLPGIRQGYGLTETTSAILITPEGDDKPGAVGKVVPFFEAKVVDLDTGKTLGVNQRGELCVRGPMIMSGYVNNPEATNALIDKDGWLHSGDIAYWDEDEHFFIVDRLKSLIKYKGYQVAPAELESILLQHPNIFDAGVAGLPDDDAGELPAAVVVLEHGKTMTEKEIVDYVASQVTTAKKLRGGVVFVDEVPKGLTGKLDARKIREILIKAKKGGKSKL
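Biochemical qHTS of compounds, final roughly 60 µM downward over six points, against 10 nM purified firefly luciferase using Km concentrations of substrates (10 uM D-luciferin, 10 uM ATP) in Tris acetate pH 7.5 buffer; luminescence output.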
ELG1 genotox – qHTS screen for small molecules that induce genotoxicity in human embryonic kidney (HEK293T) cells expressing luciferase-tagged ELG1; HEK293T ELG1-luciferase reporter, luminescence, 16 h; Potency, µM (series often up to 46 µM), inactives show at the highest dose activity change, positive = activation, usual class: activators; actives 1.3% (n = 330,000); AID 504466, 2011; further: % of control where 0% means no effect; nearly all actives have a fitted effect of over 60% in size
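Genotoxic stress is detected as increased luminescence from luciferase-tagged ELG1 in HEK293T cells, measured with ONE-Glo after a 16 hr treatment at 37 °C.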
NPC1 prom act – qHTS Assay for NPC1 Promoter Activators | Huh7 NPC1 promoter luciferase reporter, 24 h | Potency, µM (doses to about 9.22 µM), without a hit: at the top dose activation, hits mostly activators | actives 2.4% (n = 320,000) | AID 485313, 2010; further: % of control where 0% means no effect; nearly all actives have a fitted effect of over 60% in size
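Huh7 reporter cells (NPC1 promoter driving luciferase) are dosed with compound for 24 h at 37 °C, 5% CO2; luciferase detection reagent is then added and luminescence measured after 10 min at ambient temperature.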
* marks the source's active call; other numbers are inactive results; ? = inconclusive; · = not tested or not shown; [ ] = another dose, or the depositor's remark. Hits are enriched below; roughly 7.5% of the tested compounds scored in any of these assays. The call rests on the fitted dose curve; in most records, active means well fitted curve in the direction sought with a large enough effect; inconclusive means small, poorly fitted or top-dose-only effect, or another doubt; inactive means no such curve, though single readings can be large; an effect the other way counts as inactive or inconclusive. Potency means the concentration at half of the fitted maximal effect.

SMILES	SMN2 splice enh	Rab9 prom act	KinaseGlo FLuc	FLuc modulator	ELG1 genotox	NPC1 prom act
COC(=O)C1=C(O)/C(=C\c2ccc(CNC(=O)C(=O)Nc3ccc(C)c(C)c3)o2)N=C1C	-15%	-5%	-4%	?	8%	-1%
COC(=O)CCNC(=O)CCc1ccc(S(=O)(=O)N2CCCCCC2)cc1	·	-4%	·	·	2%	-2%
O=C(CSC1=NCCS1)Nc1nc2ccccc2s1	10%	?	-1%	19µM*	9%	29%
Cc1cc(C)cc(NC(=O)c2cc(S(=O)(=O)N3CCCC3)ccc2F)c1	·	·	·	-11%	·	·
O=C(Nc1ccccc1)c1cc(-c2ccccc2Cl)no1	?	23%	-18%	0.76µM*	?	?
Cc1ccc(C(=O)O)cc1-c1ccc(/C=C2\SC(=O)N(CC(=O)Nc3ccccc3)C2=O)o1	-3%	-1%	2%	?	-2%	0%
CCOC(=O)C(C)Sc1ncc(-c2ccccc2)cn1 (stereo not given)	3%	23%	-3%	21µM*	8%	5%
CC1=NN(c2ccccc2)C(=O)/C1=C/c1c(O)n(-c2ccc(F)cc2)[nH]c1=O	-3%[1.84 µM]	19%	-1%	0.6µM*	?	25%
Cc1cc(C(F)(F)F)n2ncc(-c3ccc(F)cc3)c2n1	-20%	-6%	-3%	0%	3%	-2%
Cc1ccccc1CCNC(=O)c1ccc2c(c1)nc1n2CCCCC1	·	·	·	0.54µM*	·	·
Cc1ccc2c(c1)COc1c3ccc(C(=O)N4CCCCC4)cc3nn1-2	·	?	·	3.8µM*	?	3.2µM*
CC(=O)c1c(C)[nH]c(C(=O)Nc2cccc(S(=O)(=O)N(C)C)c2)c1C	11µM*	?	-2%	-18%	?	1%
Clc1cnc(N/N=C/c2ccco2)c(Cl)c1	5.6µM*	0.79µM*	-17%	11µM*	?	1.4µM*
C/C(=N\Nc1ccc([N+](=O)[O-])cc1)c1ccco1	·	3.5µM*	-11%	7.6µM*	?	?
CC1=Nc2cc(C(=O)NCCc3ccc(Cl)cc3)ccc2Sc2ccc(C)cc21	-22%	·	·	-11%	·	·
Cc1cccc(Nc2ncc3c(n2)CC(c2ccco2)CC3=O)c1 (stereo not given)	10%	0%	0%	2%	0%	-2%
CCOc1cccc(C(=O)N/N=C/c2ccoc2)c1	·	1%	·	13µM*	?	-4%
CCN(C(=O)CSc1nc2ccccc2n1C)C1CCS(=O)(=O)C1 (stereo not given)	·	0%	·	2%	0%	-1%
Oc1ccc(Nc2nc(-c3ccccc3F)nc3ccccc23)cc1	·	3%	·	-6%	-7%	3%
COc1cc2ccccc2cc1C(=O)Nc1ccccc1Cl	·	26%	·	3.4µM*	?	?
CCC(CC)C1=NN2C(=N)/C(=C\c3cc(C)n(-c4cccc(C)c4)c3C)C(=O)N=C2S1	-22%	1%	0%	-3%	0%	2%
Cc1ccc(-c2c(C(=O)NCCc3ccccc3)oc(=O)c3ccccc23)cc1	2%	·	·	-3%	·	·
O=c1[nH]c(N/N=C\c2ccc(F)cc2)nc2ccccc12	10µM*	1.3µM*	-5%	4.8µM*	?	?
COc1ccc(C)cc1Nc1cc(C)nc(C)n1	·	·	·	4%	·	·
COc1ccc(-n2c(C)cc(/C=C3/SC(=O)N(CC(=O)N4CCOCC4)C3=O)c2C)cc1	4%	24%	-3%	1.7µM*	3%	14%
SMILES	SMN2 splice enh	Rab9 prom act	KinaseGlo FLuc	FLuc modulator	ELG1 genotox	NPC1 prom act
COc1ccc(/C=N/NC(=O)c2ccccc2NC(=O)c2ccco2)c(OC)c1	·	1%	·	5.4µM*	2%	5%
Nc1ccc(-c2nc3ccc([N+](=O)[O-])cc3[nH]2)cc1	3.5µM*	1.4µM*	-6%	3.4µM*	3.7µM*	2.2µM*
Cc1cc(Cl)ccc1OCCCC(=O)NN	2%	0%	0%	3%	-1%	0%
CN1C(=O)/C(=C/c2ccc(C(=O)Nc3ccc(O)cc3C(=O)O)cc2)SC1=S	·	2%	·	21µM*	0%	3%
Cc1cc(C)n(CC(=O)NC2CCCCC2C)c(=O)c1C#N (stereo not given)	·	1%	·	0%	0%	-1%
COC(=O)c1ccccc1NC(=O)C1CCCCC1C(=O)O (stereo not given)	-15%	-2%	0%	2%	-12%	-5%
CCC(CC)c1nnc(NC(=O)c2ccc3ccccc3n2)s1	13µM*	?	-3%	5.4µM*	?	?
C/C(=N\NC(=O)CSc1nc(C)[nH]c1[N+](=O)[O-])c1ccc(F)cc1	·	?	·	15µM*	-6%	24%
COC(=O)c1ccc(CC(=O)c2nc3ccccc3s2)cc1	1%[1.84 µM]	2.8µM*	-9%	3µM*	?	?
Cc1cccc(NC(=O)c2ccc3snnc3c2)c1C	9%	·	·	6%	·	·
CCOc1ccc(OCCC(=O)OCC(=O)Nc2ccc3c(c2)OCO3)cc1	·	1%	·	24µM*	3%	-1%
Cc1c(CCC(=O)NCCc2ccccc2F)c(=O)oc2cc(O)ccc12	3%	·	·	-18%	·	·
O=C(COC(=O)CC1CCCC1)Nc1ccc(Cl)cc1	·	-1%	·	30µM*	-5%	2%
CC1=C(C(=O)OC2CCCC(C)C2)C(c2ccccc2)NC(=O)N1 (stereo not given)	·	1µM*	·	1%	-4%	-12%
Cc1ccc(NC(=O)c2noc3c2CCc2ccccc2-3)cc1	?	2.8µM*	-3%	7.6µM*	21µM*	4µM*
COC(=O)/C=C(\C)N=Nc1c(O)[nH]c2ccccc12	·	0%	·	24µM*	3%	2%
Cc1ccnc(NC(=O)c2ccc(S(=O)(=O)N3CCC(C)CC3)cc2)c1	·	-4%	·	6.7µM*	0.73µM*	-2%
COc1ccc(C(C)C(=O)c2ccc(O)cc2O)cc1 (stereo not given)	-9%	·	-3%	·	·	·
CC(=O)c1ccccc1OCC(=O)Nc1cccc(S(=O)(=O)N2CCCC2)c1	·	-1%	·	17µM*	-2%	7%
COc1cc(NC(=O)CNS(=O)(=O)c2cccs2)cc(OC)c1OC	·	·	·	-2%	·	·
N#CCC(=O)N/N=C\c1cccc(OC/C=C/c2ccccc2)c1	·	?	·	13µM*	?	0.56µM*
Cc1ccc(Cn2c(CN3CCC(C(=O)O)CC3)cc3ccccc32)cc1	9%	·	·	-12%	·	·
